Test [1] is described as follows: qHTS of pediatric cancer cell lines to identify multiple opportunities for drug repurposing: Confirmatory screen for BT-37 cells (AID 1347117). Further: potency means the concentration at half of the fitted maximal effect.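 Further: viability measured after 48 h of compound exposure; nearly all actives have a fitted effect of over 55% in size.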 In outline:
(§1)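 Cells (500-1,000/well) in growth media were settled 5 h at 37 degrees C, then given compounds for 48 h. Viability was read as CellTiter-Glo luminescence. Primary runs used MIPE at 11 points (0.78 nM-46 µM) and NPC at 8 points (0.59 nM-46 µM); follow-ups used 11 points.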

The nature of test [2]: qHTS of pediatric cancer cell lines to identify multiple opportunities for drug repurposing: Confirmatory screen for MG 63 (6-TG R) cells (AID 1347119). Further: nearly all actives have a fitted effect of over 55% in size. Further: potency means the concentration at half of the fitted maximal effect. The method, boiled down: as §1
The nature of test [3]: qHTS of pediatric cancer cell lines to identify multiple opportunities for drug repurposing: Confirmatory screen for U-2 OS cells (AID 1347122). Further: nearly all actives have a fitted effect of over 65% in size. Further: potency means the concentration at half of the fitted maximal effect. In outline:
as §1

Test [4] can be described thus: qHTS of pediatric cancer cell lines to identify multiple opportunities for drug repurposing: Confirmatory screen for Rh41 cells (AID 1347123). Further: potency means the concentration at half of the fitted maximal effect; nearly all actives have a fitted effect of over 60% in size. The method, boiled down:
as §1
(In general: Quantitative high-throughput screening tests each substance at several concentrations.)

Test [5] can be described thus: qHTS of pediatric cancer cell lines to identify multiple opportunities for drug repurposing: Confirmatory screen for Rh18 cells (AID 1347125). Further: nearly all actives have a fitted effect of over 55% in size. In outline: as §1
Test [6] is described as follows: qHTS of pediatric cancer cell lines to identify multiple opportunities for drug repurposing: Confirmatory screen for Rh30 cells (AID 1347126). Further: nearly all actives have a fitted effect of over 55% in size. Further: potency means the concentration at half of the fitted maximal effect. The method, boiled down: as §1
Test [7] can be described thus: qHTS of pediatric cancer cell lines to identify multiple opportunities for drug repurposing: Confirmatory screen for OHS-50 cells (AID 1347128). The method, boiled down:
as §1

Test [8] can be described thus: qHTS of pediatric cancer cell lines to identify multiple opportunities for drug repurposing: Confirmatory screen for SK-N-SH cells (AID 1347129).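 Further: cells exposed to compound for 48 h before viability read; nearly all actives have a fitted effect of over 60% in size.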 The method, boiled down: as §1
Test [9] in a line: qHTS of pediatric cancer cell lines to identify multiple opportunities for drug repurposing: Confirmatory screen for TC32 cells (AID 1347118).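 Further: potency means the concentration at half of the fitted maximal effect; cells exposed to compound for 48 h before the read; nearly all actives have a fitted effect of over 65% in size.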 In outline: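 Luminescent CellTiter-Glo read-out of metabolically active TC32 cells after 48 h compound exposure. Primary: MIPE 11-point, 0.78 nM–46 µM; NPC 8-point, 0.59 nM–46 µM. Confirmatory: 11-point dilutions.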
Test [10] in a line: qHTS of pediatric cancer cell lines to identify multiple opportunities for drug repurposing: Confirmatory screen for RD cells (AID 1347124).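 Further: cells exposed to compound for 48 h before viability readout; nearly all actives have a fitted effect of over 65% in size.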 Further: potency means the concentration at half of the fitted maximal effect. The method, boiled down: as §1
For test [11], the system named is Zika virus NS2B-NS3 protease. The test is described as follows: Primary screen GU AMC qHTS for Zika virus inhibitors (AID 1347154). Further: nearly all actives have a fitted effect of over 70% in size. In outline:
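Unlinked Zika NS2B hydrophilic domain/NS3 protease domain noncovalent complex (25 nM final) in 10 mM Tris-HCl pH 8.0, 0.01% Tween 20, with AMC peptide substrate. Fluorescence (ex 340, em 450 nm) change over 15 min, room temperature; percent inhibition fitted to 4-parameter Hill equation.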

Test [12] deals with Zika virus NS2B-NS3 protease (unlinked). The test is described as follows: Optimization of GU AMC qHTS for Zika virus inhibitors: Unlinked NS2B-NS3 protease assay (AID 1347151). Further: series mostly up to about 52 µM; nearly all actives have a fitted effect of over 80% in size. In outline: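 Unlinked protease (25 nM final); buffer 10 mM Tris-HCl pH 8.0 + 0.01% Tween 20; AMC substrate; 15 min RT, dark; Δfluorescence normalized to no-inhibitor/no-enzyme controls; 4-parameter Hill fit.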

Another test deals with Furin (Homo sapiens) (UniProt P09958). The test is described as follows: Furin counterscreen qHTS for Zika virus inhibitors (AID 1347149). Further: nearly all actives have a fitted effect of over 70% in size. Further: potency means the concentration at half of the fitted maximal effect. In outline: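 Fluorogenic cleavage of BOC-RVRR-AMC (2 microM final, Km ~15 µM) was monitored (ex 340, em 450 nm) at 37C after 15 min RT preincubation of 5 nM furin with compounds in HEPES pH 7.0 buffer with CaCl2 and Triton X-100. Percent inhibition was fitted to a 4-parameter Hill curve.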
Chain of Furin (Homo sapiens) (P09958 whole entry, looked up): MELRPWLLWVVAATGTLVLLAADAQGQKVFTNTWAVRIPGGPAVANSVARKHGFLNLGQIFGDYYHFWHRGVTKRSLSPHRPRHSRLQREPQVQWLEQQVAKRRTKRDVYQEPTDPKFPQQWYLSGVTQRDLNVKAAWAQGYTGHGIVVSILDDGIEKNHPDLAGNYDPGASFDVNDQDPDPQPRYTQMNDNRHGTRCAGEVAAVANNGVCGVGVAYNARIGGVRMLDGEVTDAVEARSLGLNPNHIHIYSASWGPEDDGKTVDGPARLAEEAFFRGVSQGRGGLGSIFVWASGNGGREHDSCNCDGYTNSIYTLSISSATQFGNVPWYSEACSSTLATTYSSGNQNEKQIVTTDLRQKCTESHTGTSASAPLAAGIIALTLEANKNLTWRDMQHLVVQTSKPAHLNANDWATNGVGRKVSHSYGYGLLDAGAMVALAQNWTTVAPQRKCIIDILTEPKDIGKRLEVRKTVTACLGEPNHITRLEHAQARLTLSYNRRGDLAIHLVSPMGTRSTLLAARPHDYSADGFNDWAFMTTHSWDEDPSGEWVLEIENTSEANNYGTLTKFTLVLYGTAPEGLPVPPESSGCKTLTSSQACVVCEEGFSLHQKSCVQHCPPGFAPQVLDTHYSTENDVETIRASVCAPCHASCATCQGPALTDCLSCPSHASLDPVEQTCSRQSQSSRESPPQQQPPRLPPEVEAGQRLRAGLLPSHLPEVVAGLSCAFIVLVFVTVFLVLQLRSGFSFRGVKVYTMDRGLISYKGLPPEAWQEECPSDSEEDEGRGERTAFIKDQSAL

The target in test [13] is N-terminal Xaa-Pro-Lys N-methyltransferase 1 (Homo sapiens) (UniProt Q9BV86). The test is described as follows: qHTS Assay for Inhibitors of N-terminal methyltransferase 1 (NTMT1): LOPAC validation of the NTMT1 SAHH-coupled ThioGlo3 Assay (AID 1347143). Further: nearly all actives have a fitted effect of over 70% in size. In outline: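 Fluorescence read-out (excitation 340nm, emission 450nm) of SAH-derived thiol, measured via SAHH coupling and ThioGlo3, taken immediately and after a 30 min room-temperature reaction, then normalized to the background read. Enzyme: NTMT1 at 125nM; cofactor SAM 100uM in the added reagent.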
Chain of N-terminal Xaa-Pro-Lys N-methyltransferase 1 (Homo sapiens) (Q9BV86 whole entry, looked up): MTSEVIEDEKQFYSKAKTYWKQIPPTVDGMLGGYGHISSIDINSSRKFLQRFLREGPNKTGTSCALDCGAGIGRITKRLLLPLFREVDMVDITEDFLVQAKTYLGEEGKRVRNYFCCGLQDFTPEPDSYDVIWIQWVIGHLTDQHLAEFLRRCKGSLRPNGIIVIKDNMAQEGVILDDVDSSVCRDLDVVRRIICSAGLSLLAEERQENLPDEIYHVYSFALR

In test [14] the test system is Zika virus NS2B-NS3 protease (linked construct). The test is described as follows: Confirmatory screen NINDS AMC qHTS for Zika virus inhibitors (AID 1347152). Further: potency means the concentration at half of the fitted maximal effect; nearly all actives have a fitted effect of over 70% in size. Conditions: Purified linked NS2B-NS3, AMC substrate fluorescence. The method, boiled down:
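Enzyme (1 nM, linked construct) was preincubated with compound for 15 minutes at room temperature in 10 mM Tris-HCl pH 8.0 with 0.01% Tween 20. Bz-Nle-Lys-Arg-Arg-AMC was then added to 10 microM, and AMC fluorescence was recorded immediately and after 15 minutes.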

Test [15] can be described thus: ZIKV-mCherry secondary qHTS for Zika virus inhibitors (AID 1347158). Further: top concentration of the series differs between compounds. In outline: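 Vero, 5,000 cells/well, o/n 37 °C; cpd pin-transferred in DMSO; ZIKV-mCherry MOI 1, 48-72 h 37 °C; 32% PFA stock fix, Hoechst; imaged 10x DAPI/mCherry; mCherry+ threshold 450 RFU; % infection.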

SMILES strings stand for the structures. Records with an inconclusive call do not appear. A number with no mark means an inactive call. Calls of active or inactive are those of the source. The call rests on the fitted dose curve; in most records, active means well fitted curve in the direction sought with a large enough effect; inconclusive means small, poorly fitted or top-dose-only effect, or another doubt; inactive means no such curve, though single readings can be large; an effect the other way counts as inactive or inconclusive.

`CCCCCCCCCCC[C@@H](C[C@@H]1OC(=O)[C@H]1CCCCCC)OC(=O)[C@H](CC(C)C)NC=O`: the Potency entry in test [1], in test [2], in test [3], in [5], in [6] and in test [7] was “inactive” in each case. Besides, in test [8], the Potency result was “inactive”. For the same compound, the Potency in test [4] was 4.65 µM (active).
Turning to `O=[N+]([O-])c1ccc(/C=N\O)o1`, the Potency result in [1], in [5], in [7], in test [8] and in test [11] was “inactive” in each case. Further, the Potency in test [9] was 3.29 µM (active); in test [3] it was 4.14 µM (active); in test [4], 5.85 µM (active); in [10] it was 0.414 µM (active); in test [6] it was 1.17 µM (active).
Regarding `CC(=O)NO`, the Potency entry in test [11] was “inactive”.
For the compound `O=C(Oc1cccc2cccnc12)c1ccccc1`, the values for the Potency in test [1] and in test [4] were 20.8 µM (active) and 8.27 µM (active), respectively. Moreover, the Potency result in [2], in [3], in test [10], in test [6], in [8] and in test [11] was “inactive” each time.
In the case of `Nc1ccc(S(=O)(=O)NCc2ccccc2)cc1`, the Potency entry in test [11] is “inactive”.
As to `CC(C)(C)NC[C@H](O)COc1nsnc1N1CCOCC1`, the compound was called inactive in [12]. Also, the Potency result in test [11] was “inactive”.
`CCN(CC)CCOC(=O)C1(c2ccccc2)CCCC1`: the Potency result in test [11] was “inactive”.
For `O[C@@H](c1cc(C(F)(F)F)nc2c(C(F)(F)F)cccc12)[C@H]1CCCCN1`, the Potency result (in the test with Furin (Homo sapiens); in test [11]) was “inactive” in each case. Also, the result in [12] was inactive.
Consider `Cc1cc2c(OCC(CNC(C)(C)C)OC(=O)c3ccccc3)cccc2[nH]1` (configuration not stated), for which the Potency entry in test [11] was “inactive”.
For the compound `CCOC(=O)[C@H](CCc1ccccc1)N[C@@H](C)C(=O)N1[C@H](C(=O)O)C[C@H]2CCCC[C@@H]21`, the compound was classed as inactive in test [13] and in test [12].
Take `CCCCCCCCCCCCCC[N+](C)(C)Cc1ccccc1`: in test [11], the Potency result is “inactive”.
On to `CN=C(N)NCCC[C@H](N)C(=O)O`, for which the compound was called inactive in test [13] and in test [12]. The Potency result in test [11] was “inactive”.
For the compound `Nc1nc(Cl)nc2c1ncn2[C@@H]1O[C@H](CO)[C@@H](O)[C@@H]1F`, the Potency in [1] is 0.329 µM (active); in [9], 0.369 µM (active); in test [2], 0.522 µM (active); in test [6], 5.22 µM (active). In addition, the Potency result in [3], in [10] and in [11] was “inactive” each time.
Regarding `CCC(CC)(CC(=O)Nc1cccc(/C=C/c2nc(C3CCC3)cs2)c1)C(=O)O`, the Potency was 21.5 µM (active) in the test with Furin (Homo sapiens) and 24.1 µM (active) in test [14]. Besides, the Potency result in test [11] was “inactive”. In addition, the call in test [15] was inactive.

The values are drawn from PubChem BioAssay (NCATS).
